The values below come from PubChem BioAssay.

For orientation: inhibition means the relative decrease from the control value, in per cent.

Each structure is given as a SMILES string. Values without a mark were called inactive. For some of these results: Measured potencies and affinities stand elsewhere. Calls of active or inactive are those of the source. Unless noted, how the calls were made is not given here.

The nature of assay [1]: antimalarial activity against Dd2 strain (AID 2302;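 active means growth inhibition above 50% at the single 2 µM test dose, taken to imply half-maximal potency below 2 µM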;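 further: 0% = DMSO untreated growth and 100% = chloroquine plus artemisinin killed control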). As to conditions: P. falciparum Dd2 in RBCs, LDH growth readout, 72 h; at 2 µM; hits give high values.
A short description of assay [2]: HepG2 cytotoxicity, primary screen, cytotoxicity control for P. falciparum antimalarial project, cell-based, ATP luminescence (AID 2303;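 active means inhibition above 50%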;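 further: 0% = DMSO wells and 100% = digitonin-killed cells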). The following applies: HepG2 viability, 24-48 h, at 10 µM, hits give high values.
The target in assay [3] is L-lactate dehydrogenase (Plasmodium falciparum (isolate CDC / Honduras)) (UniProt Q27743). Briefly: PfLDH activity inhibition – cell lysate, 3D7 strain, counter-screen for P. falciparum growth inhibition project (AID 2304).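 Further: 0% = vehicle and 100% = reference inhibitor.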 The following applies: P. falciparum 3D7 crude extract, LDH APAD/NBT absorbance; at 2 µM; hits give high values. A general note: The purpose of a counterscreen is to sort out artefacts and off-target activity.

Assay [4] can be described thus: inhibition of 3D7 malaria parasite growth – strain 3D7 (AID 2306).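 Further: 0% = DMSO wells and 100% = chloroquine plus artemisinin control wells.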 As to conditions: P. falciparum 3D7 erythrocytic growth, LDH absorbance, 72 h; at 2 µM; hits give high values.
Assay [5] addresses Calcium-dependent protein kinase 1 (Plasmodium falciparum (isolate 3D7)) (UniProt P62344). Briefly: PfCDPK1 kinase inhibitors, biochemical, TCAMS library (AID 1159585; cut-off not given, nearly all actives have IC50 up to about 0.98 µM;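 further: inhibitors leave more ATP so luminescence rises with inhibition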). The following applies: recombinant PfCDPK1, Kinase-Glo ATP depletion luminescence. A general note: In Kinase-Glo more light means more ATP remaining.
Assay [6] deals with Plasmodium falciparum protein kinase 6 (PK6, PF3D7_1337100) (UniProt Q8IDW1). As to the kind of experiment: PfPK6 kinase inhibitors, biochemical, TCAMS library (AID 1159586). The following applies: recombinant PfPK6, Kinase-Glo ATP depletion luminescence.
Assay [7] deals with Protein kinase 7 (PK7), Plasmodium falciparum 3D7 (PF3D7_0213400) (UniProt Q7YTF7). Briefly: inhibition of Plasmodium PK7 catalytic activity – biochemical, TCAMS antimalarial set, Kinase-Glo luminescence (AID 1159587). As to conditions: recombinant PfPK7, Kinase-Glo ATP depletion luminescence.
In assay [8] the target is Calcium-dependent protein kinase 4 (Plasmodium falciparum (isolate 3D7)) (UniProt Q8IBS5). Briefly: PfCDPK4 kinase inhibitors, biochemical, TCAMS library (AID 1159588; cut-off not given, nearly all actives have IC50 up to about 0.91 µM). As to conditions: recombinant PfCDPK4, Kinase-Glo ATP depletion luminescence.
Chain of Calcium-dependent protein kinase 4 (Plasmodium falciparum (isolate 3D7)) (Q8IBS5 whole entry, looked up): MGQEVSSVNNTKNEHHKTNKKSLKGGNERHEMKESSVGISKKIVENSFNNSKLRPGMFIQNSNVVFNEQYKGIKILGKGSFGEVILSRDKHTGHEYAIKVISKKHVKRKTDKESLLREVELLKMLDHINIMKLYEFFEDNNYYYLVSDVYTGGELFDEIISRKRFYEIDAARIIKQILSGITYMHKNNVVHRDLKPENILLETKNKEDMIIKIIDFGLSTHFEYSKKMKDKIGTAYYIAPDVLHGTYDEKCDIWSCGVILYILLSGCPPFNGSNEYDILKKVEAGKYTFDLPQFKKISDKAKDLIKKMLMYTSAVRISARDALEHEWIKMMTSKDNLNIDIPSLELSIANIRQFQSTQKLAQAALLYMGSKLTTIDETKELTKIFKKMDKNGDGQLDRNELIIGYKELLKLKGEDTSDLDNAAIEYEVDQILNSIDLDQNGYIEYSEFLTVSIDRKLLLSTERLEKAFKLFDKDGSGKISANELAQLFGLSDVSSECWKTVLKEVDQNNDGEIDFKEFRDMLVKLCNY

Chain of L-lactate dehydrogenase (Plasmodium falciparum (isolate CDC / Honduras)) (Q27743 whole entry, looked up): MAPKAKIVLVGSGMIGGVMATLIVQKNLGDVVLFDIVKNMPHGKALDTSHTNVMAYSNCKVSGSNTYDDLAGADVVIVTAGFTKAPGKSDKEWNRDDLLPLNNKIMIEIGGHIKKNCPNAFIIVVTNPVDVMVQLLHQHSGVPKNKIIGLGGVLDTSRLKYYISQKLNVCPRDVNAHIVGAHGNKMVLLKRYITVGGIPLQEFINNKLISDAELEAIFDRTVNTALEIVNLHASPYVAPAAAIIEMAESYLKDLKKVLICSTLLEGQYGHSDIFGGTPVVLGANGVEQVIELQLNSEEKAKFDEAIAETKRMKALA
Chain of Calcium-dependent protein kinase 1 (Plasmodium falciparum (isolate 3D7)) (P62344 whole entry, looked up): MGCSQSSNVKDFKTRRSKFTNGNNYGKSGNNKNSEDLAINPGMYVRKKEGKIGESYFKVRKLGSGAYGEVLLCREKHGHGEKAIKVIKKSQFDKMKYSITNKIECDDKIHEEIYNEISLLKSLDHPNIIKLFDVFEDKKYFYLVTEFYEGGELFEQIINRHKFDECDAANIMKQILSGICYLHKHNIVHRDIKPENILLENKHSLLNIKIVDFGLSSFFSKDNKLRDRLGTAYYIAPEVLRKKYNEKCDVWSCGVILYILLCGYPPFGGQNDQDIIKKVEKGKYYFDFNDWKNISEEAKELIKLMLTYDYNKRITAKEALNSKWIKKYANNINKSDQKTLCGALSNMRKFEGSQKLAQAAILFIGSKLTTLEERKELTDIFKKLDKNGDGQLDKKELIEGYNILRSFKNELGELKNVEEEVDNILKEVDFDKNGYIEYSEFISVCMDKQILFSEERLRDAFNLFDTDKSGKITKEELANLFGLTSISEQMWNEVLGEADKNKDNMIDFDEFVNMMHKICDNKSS
Chain of Protein kinase 7 (PK7), Plasmodium falciparum 3D7 (PF3D7_0213400) (Q7YTF7 1-343): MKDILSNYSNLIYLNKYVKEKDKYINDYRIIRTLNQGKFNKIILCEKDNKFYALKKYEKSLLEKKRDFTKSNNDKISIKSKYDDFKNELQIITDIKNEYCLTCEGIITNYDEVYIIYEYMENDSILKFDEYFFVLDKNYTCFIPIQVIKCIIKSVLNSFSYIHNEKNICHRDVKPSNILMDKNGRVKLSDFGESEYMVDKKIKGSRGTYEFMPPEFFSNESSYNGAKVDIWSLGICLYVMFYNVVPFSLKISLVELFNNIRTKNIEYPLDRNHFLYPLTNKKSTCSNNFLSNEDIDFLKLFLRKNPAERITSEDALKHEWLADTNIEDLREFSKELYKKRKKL
Chain of Plasmodium falciparum protein kinase 6 (PK6, PF3D7_1337100) (Q8IDW1 1-305): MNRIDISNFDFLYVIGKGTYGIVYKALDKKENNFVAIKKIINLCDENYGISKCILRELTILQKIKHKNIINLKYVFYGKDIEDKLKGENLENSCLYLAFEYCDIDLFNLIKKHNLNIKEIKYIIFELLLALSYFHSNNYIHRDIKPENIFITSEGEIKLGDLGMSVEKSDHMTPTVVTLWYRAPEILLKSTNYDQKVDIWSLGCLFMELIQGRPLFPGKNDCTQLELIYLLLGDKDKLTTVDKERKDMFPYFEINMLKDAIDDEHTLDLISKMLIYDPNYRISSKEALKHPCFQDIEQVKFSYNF

Take `CNC(=O)CC(=O)NCCc1ccc(Cl)cc1`: the growth inhibition is 1% in assay [1] and 99% (active) in assay [4]. The values for the inhibition in assay [2] and in assay [3] were -7% and 6%, respectively. Moreover, the result in assay [5], in assay [6], in assay [7] and in assay [8] was inactive.
As to `O=C(/C=C/c1ccc(Cl)c(Cl)c1)NCCCCCN1CCC(CCNC(=O)c2snnc2-c2ccccc2)CC1`, the growth inhibition was 1% in assay [1] and 89% (active) in assay [4]. Moreover, the inhibition in assay [2] was 54% (active); in assay [3], -2%. The outcome in assay [5], in assay [6], in assay [7] and in assay [8] was inactive.
Consider `CCC[C@@H]([C@@H](CC(C)C)C(=O)N[C@@H](CCCCNC(=O)c1cccc(OC)c1)C(=O)Nc1nccs1)N(O)C=O`, for which the figures for the growth inhibition in assay [1] and in assay [4] were 99% (active) and 100% (active), respectively. The inhibition in assay [2] is 5%; in assay [3], -4%. Besides, the result in assay [5], in assay [6], in assay [7] and in assay [8] was inactive.
Take `CC(=O)Nc1ccc(CN(Cc2ccc(F)cc2)Cc2cccc(Oc3ccccc3)c2)cc1`: the figures for the growth inhibition in assay [1] and in assay [4] were 82% (active) and 88% (active), respectively. Besides, the inhibition in assay [2] was -8%; in assay [3], 6%. Moreover, the result in assay [5], in assay [6], in assay [7] and in assay [8] was inactive.
Take `Cc1cc(N2CCC(NS(=O)(=O)c3cccc4cccnc34)CC2)nc(Nc2cccc(C#N)c2)n1`: the figures for the growth inhibition in assay [1] and in assay [4] were 87% (active) and 98% (active), respectively. Moreover, the inhibition in assay [2] was 12%; in assay [3], -3%. In addition, the result in assay [5], in assay [6], in assay [7] and in assay [8] was inactive.
For `Cc1cc(C(=O)Nc2ccc3c(c2)CCN3C2CCN(Cc3cccc4cc[nH]c34)C2)no1` (stereo not given), the growth inhibition in assay [1] was 96% (active); in assay [4], 97% (active). Also, the inhibition in assay [2] is -1%; in assay [3] it was 1%. The outcome in assay [5], in assay [6], in assay [7] and in assay [8] was inactive.
Regarding `O=C(Cc1cccc(O)c1)Nc1ccc(-c2cccc(-c3nc4ccc(C(F)(F)F)cc4[nH]3)c2)cc1`, the growth inhibition in assay [1] was 1%; in assay [4], 86% (active). Also, the inhibition in assay [2] is 14%; in assay [3], 2%. Also, the result in assay [5], in assay [6], in assay [7] and in assay [8] was inactive.
Take `O=C1CSc2ccc(CNC3CCN(CCc4c(Cl)cnc5ccc(Cl)cc45)CC3)nc2N1`: the growth inhibition in assay [1] was 92% (active); in assay [4], 101% (active). Besides, the values for the inhibition in assay [2] and in assay [3] were 25% and 2%, respectively. Also, the outcome in assay [5], in assay [6], in assay [7] and in assay [8] was inactive.
Consider `CCCCCN1CCCC1CNS(=O)(=O)c1cccc(C(=O)Nc2cccc(C#N)c2)c1` (stereo not given), for which the growth inhibition in assay [1] was 7%; in assay [4], 90% (active). For the same compound, the inhibition in assay [2] was 19%; in assay [3] it was -1%. Besides, the result in assay [5], in assay [6], in assay [7] and in assay [8] was inactive.
Consider `COc1cc2c(cc1OC)CN(CCCCNC(=O)c1ccc(NC(=O)c3cc(Cl)cc(Cl)c3)cc1)CC2`, for which the growth inhibition is 75% (active) in assay [1] and 99% (active) in assay [4]. Also, the results for the inhibition in assay [2] and in assay [3] were 19% and -6%, respectively. In addition, the outcome in assay [5], in assay [6], in assay [7] and in assay [8] was inactive.
`COc1ccc(F)cc1-c1ccccc1CNC(=O)CN(C)S(=O)(=O)c1cc(C)cc(Cl)c1C`: the growth inhibition in assay [1] is 73% (active); in assay [4], 92% (active). Further, the inhibition in assay [2] is -3%; in assay [3], -2%. Also, the result in assay [5], in assay [6], in assay [7] and in assay [8] was inactive.
For the compound `COc1ccc2nccc([C@@H](O)CN3CCC(NCc4cc5ccccc5nn4)CC3)c2c1`, the growth inhibition in assay [1] is 16%; in assay [4] it was 94% (active). Moreover, the inhibition in assay [2] is 5%; in assay [3] it was -1%. The outcome in assay [5], in assay [6], in assay [7] and in assay [8] was inactive.
Consider `CCN(CC)CCNc1ccnc2ccc3ccccc3c12`, for which the growth inhibition in assay [1] is 67% (active); in assay [4], 100% (active). The inhibition in assay [2] was 5%; in assay [3], 6%. The result in assay [5], in assay [6], in assay [7] and in assay [8] was inactive.
On to `Cc1ccc(O)cc1Nc1ccnc2cc(-c3ccc(CN4CCCCC4)o3)ccc12`, for which the growth inhibition is 99% (active) in assay [1] and 100% (active) in assay [4]. Besides, the inhibition in assay [2] is 16%; in assay [3], 0%. In addition, the outcome in assay [5], in assay [6], in assay [7] and in assay [8] was inactive.
With `O=C(Nc1ccc(OC2CCN(Cc3ccc(F)cc3)C2)c(Cl)c1)c1ccc(F)cc1` (stereo not given), the figures for the growth inhibition in assay [1] and in assay [4] were 94% (active) and 96% (active), respectively. In addition, the inhibition in assay [2] is 10%; in assay [3] it was -3%. Further, the result in assay [5], in assay [6], in assay [7] and in assay [8] was inactive.
Consider `Cc1ccc([C@@H]2CC(=O)CC(c3ccccn3)[C@H]2[N+](=O)[O-])cc1` (stereo not given in full), for which the growth inhibition in assay [1] is 2%; in assay [4], 97% (active). Besides, the inhibition in assay [2] was 5%; in assay [3], -1%. Further, the outcome in assay [5], in assay [6], in assay [7] and in assay [8] was inactive.
Take `Cc1c(Cc2ccccc2Cl)cnc2nc(N)nc(N)c12`: the growth inhibition is 96% (active) in assay [1] and 91% (active) in assay [4]. For the same compound, the inhibition was 67% (active) in assay [2] and -2% in assay [3]. Also, the result in assay [5], in assay [6], in assay [7] and in assay [8] was inactive.
`CCCCCN1CCCN(Cc2cccc(NC(=O)c3ccc(Cl)c(Cl)c3)c2)CC1`: the values for the growth inhibition in assay [1] and in assay [4] were 28% and 89% (active), respectively. In addition, the inhibition in assay [2] was 30%; in assay [3] it was 0%. For the same compound, the outcome in assay [5], in assay [6], in assay [7] and in assay [8] was inactive.
Consider `CC(C)C[C@H](NC(=O)c1cc(-c2ccc(C(C)(C)C)cc2)no1)C(=O)O` (tested in a mixture with another compound), for which the growth inhibition in assay [1] was 6%; in assay [4], 95% (active). The figures for the inhibition in assay [2] and in assay [3] were 3% and -3%, respectively. Also, the result in assay [5], in assay [6], in assay [7] and in assay [8] was inactive.
Take `COc1cc(Cl)c(C)cc1-n1cc(C(=O)c2cc(Br)ccc2O)cc(C#N)c1=O`: the figures for the growth inhibition in assay [1] and in assay [4] were 35% and 95% (active), respectively. The inhibition in assay [2] was 3%; in assay [3], -3%. Moreover, the outcome in assay [5], in assay [6], in assay [7] and in assay [8] was inactive.
